RORgamma inh: blocks mouse ROR gamma transcriptional activity. Potency, µM (highest dose often 53.6 µM), without a hit: at the highest dose activity change, negative = inhibition, most hits filed as inhibitors. P51450. AID 2551. hit rate 5.4% among 310,000. Drosophila S2 Gal4-RORgamma UAS-luciferase reporter, 20 h; note: % is set by controls: 0 for no effect and ±100 for the full control effect; nearly all actives have a fitted effect of over 60% in size
Target sequence (P51450 whole entry, looked up, the tested form may be a part): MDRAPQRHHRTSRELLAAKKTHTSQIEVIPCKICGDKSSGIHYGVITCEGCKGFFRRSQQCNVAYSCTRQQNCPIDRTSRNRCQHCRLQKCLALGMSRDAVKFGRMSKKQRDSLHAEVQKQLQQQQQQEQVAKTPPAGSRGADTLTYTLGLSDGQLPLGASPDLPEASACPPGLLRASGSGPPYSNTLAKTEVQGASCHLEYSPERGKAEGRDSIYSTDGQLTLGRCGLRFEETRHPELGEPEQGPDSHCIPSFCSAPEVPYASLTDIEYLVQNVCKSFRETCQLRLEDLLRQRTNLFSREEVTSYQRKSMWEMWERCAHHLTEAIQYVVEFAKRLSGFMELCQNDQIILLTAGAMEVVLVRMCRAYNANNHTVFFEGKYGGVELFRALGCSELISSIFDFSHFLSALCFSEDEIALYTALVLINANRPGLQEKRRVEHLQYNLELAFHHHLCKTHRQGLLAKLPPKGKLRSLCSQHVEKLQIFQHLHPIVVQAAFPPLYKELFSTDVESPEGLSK
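Using a luciferase readout, inhibitors were identified by reduced reporter activity in Drosophila cells coexpressing a copper-inducible Gal4–ROR gamma fusion and UAS-driven Photinus luciferase, incubated 20 hr after 700 uM copper sulfate.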
MCF10A rerep: induces DNA re-replication in MCF 10a normal breast cells. MCF 10A DNA re-replication, Hoechst nuclear intensity, 48 h. Potency, µM (doses to about 46.1 µM), without a hit: top-dose activity, positive = re-replication, usual class: activators. hit rate 2.9% among 350,000. AID 624296; note: % of control where 0% means no effect; nearly all actives have a fitted effect of over 50% in size
Gal4-VP16 FLuc: counter-screen for ROR gamma inhibitors: Gal4-VP16 reporter. Drosophila S2 Gal4-VP16 UAS-luciferase, luminescence, 20 h. Potency, µM (series often up to 53.6 µM), for the others: at the highest dose activity, negative = inhibition, usual class: inhibitors. hit rate 3.5% among 310,000. AID 2546;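 note: Gal4-VP16 expression switched on by copper sulfate through the metallothionein promoter; % is set by controls: 0 for no effect and ±100 for the full control effect; nearly all actives have a fitted effect of over 50% in size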
KB-V1 cytotox: KB-V1 MDR subline cytotoxicity; AID 1347076; hit rate 3.4% among 400,000; Potency, µM (series often up to 46.1 µM), usual class: cytotoxic; KB-V1 MDR cells viability, CellTiter-Glo, 72 h; note: % is set by controls: 0 for no effect and ±100 for the full control effect; nearly all actives have a fitted effect of over 60% in size
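Following 72 h at 37 degrees C with compound, KB-V1 cell viability was read by CellTiter-Glo luminescence, medium being phenol-red-free DMEM plus 10% FBS; concentration-response parameters came from normalized, curve-fitted qHTS data.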
KB-3-1 tox: KB-3-1 parental cell cytotoxicity. KB-3-1 viability, CellTiter-Glo ATP luminescence, 72 h. Potency, µM (series often up to 46.1 µM), most hits filed as cytotoxic. hit rate 1.4% among 400,000; note: % is set by controls: 0 for no effect and ±100 for the full control effect; nearly all actives have a fitted effect of over 60% in size
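Cells are dispensed, compounds pinned in, plates held at 37 °C for 72 h, then CellTiter-Glo is added and luminescence read after 10 minutes. Cell line: parental KB-3-1 in phenol-red-free DMEM, 10% FBS.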
SW480 rerep: induces DNA re-replication in SW480 colon adenocarcinoma cells; hit rate 1.8% among 340,000; AID 624297; SW480 DNA re-replication, Hoechst DNA content imaging, 48 h; Potency, µM (top dose mostly 46.1 µM), without a hit: at the highest dose re-replication activation, usual class: activators; note: % of control where 0% means no effect; nearly all actives have a fitted effect of over 55% in size
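Hoechst fluorescence of nuclei (405 nm excitation, 500-530 nm emission) measured by plate-scanning imager after 48 hr compound exposure at 37 C; re-replication scored as increased number of nuclei with elevated intensity.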
Active calls of the source: *; i = inactive; u = inconclusive; x = no result given; ! = not active in a repeat; [ ] = another dose, or the depositor's remark. Compounds with a hit are over-represented: about 10% of the library has one in this group of screens. Calls come from the whole dose curve; as a rule, active = well fitted curve in the direction sought with a large enough effect; inconclusive = small, poorly fitted or top-dose-only effect, or another doubt; inactive = no such curve, though single readings can be large; an effect the other way counts as inactive or inconclusive. Potency is the fitted concentration of half-maximal effect.

SMILES	RORgamma inh	MCF10A rerep	Gal4-VP16 FLuc	KB-V1 cytotox	KB-3-1 tox	SW480 rerep
CCCCCCSc1cccc(-c2nc3ccc(Cl)cn3c2NCc2ccccc2)c1	x	20.6µM*	x	u	i	-2.9%
Cc1[nH]n(C(N)=S)c(=O)c1N=Nc1cccc(C(F)(F)F)c1	0.112µM*	-15.6%	0.398µM*	i	u	-5.0%
Cc1ccc(NC(=O)c2cc(S(=O)(=O)N3CCCCC3)cs2)cc1	19.9%	u	4.7%	14.6µM*	u	0.3%
O=C(c1ccc2c(c1)N(Cc1c(F)cccc1Cl)C(=O)c1ccccc1S2)N1CCOCC1	x	x	x	i	i	x
COc1cccc(-c2cc3c(=O)n(-c4ccccc4)c(=S)[nH]c3s2)c1	0.891µM*	15.8%	2.51µM*	i	i	-1.2%
CC(=O)OC(C(=O)c1ccccc1)c1ccccc1 (configuration not stated)	-3.5%	x	4.9%	x	x	x
COc1ccc(-c2nc3c4ccccc4ccn3c2Cc2ccccc2)cc1OC	x	x	x	u	i	x
COCCN1C(=O)Cc2c1nc(N)c1c(N)nc(N3CCN(c4ccc(F)cc4)CC3)c(C#N)c21	-13.7%	16.2%	-1.4%	u	i	6.2%
O=C(Nc1ccccc1)N1CCN(c2ccc(C(F)(F)F)cn2)CC1	0.0%	1.1%	u	8.2µM*	u	-4.6%
CCc1ccc(NC(=O)CSC2=C(C#N)C(c3ccco3)C3=C(CCCC3=O)N2)cc1 (configuration not stated)	23.0%	18.4µM*	-3.2%	u	u	u
COc1ccc(-c2sc3cc(OC)c(OC)cc3c2-c2ccc(O)cc2)cc1	x	u	x	i	i	20.6µM*
COc1ccccc1-c1nnc(NC(=O)C2=COCCO2)o1	2.24µM*	-1.1%	2.82µM*	u	i	x
CCOc1cc(NC(=O)c2ccco2)c(OCC)cc1NC(=O)c1ccco1	-5.7%	u	3.7%	i	i	-1.6%
Cc1cc(C(N)=O)c2ccccc2n1	-4.7%	u	-6.9%	i	i	-1.7%
Cc1cc(C(=O)CSc2nnc(-c3ccc(F)cc3)o2)c(C)n1CC1COc2ccccc2O1 (configuration not stated)	-28.9%	16.4µM*	-11.0%	i	i	8.0%
Cc1ccc2c(c1)c1c(c(=O)n(-c3cccc(Cl)c3)c(=O)n1CC(=O)N1CCCC1)n2C	x	x	x	i	i	x
O=C(NCc1ccc(F)cc1)c1cccc(S(=O)(=O)N2CCCC2)c1	35.9%	19.5%	-6.4%	23.1µM*	i	-0.8%
CCOC(=O)c1c(C)n(-c2ccccc2)c2ccc(OC(=O)c3ccccc3Cl)cc12	x	x	x	i	i	x
COc1ccc(C(C)(O)c2nc(-c3cccc(C(F)(F)F)c3)cs2)cc1 (configuration not stated)	x	x	x	i	i	x
CCCNC(=O)OC[C@@H]1O[C@H](CCO/N=C(\C)CCC(=O)OC[C@@H]2O[C@H](c3ccccc3)C=C[C@@H]2Oc2ccc(OC)cc2)C=C[C@@H]1Oc1ccc(OC)cc1	-18.5%[10 µM]	x	1.5%[10 µM]	x	x	x
N#C/C(=C\c1ccc(F)cc1)C(=O)Nc1ccccn1	21.5%	5.2%	-1.7%	i	i	4.11µM*
CC(c1ccccc1)N(CCC(c1ccccc1)C1CCOC(C)(C)C1)C(=O)c1ccco1 (configuration not stated)	64.0%	16.4µM*	u	9.2µM*	i	-2.1%
O=C(NCc1cccs1)C1CCN(c2ccc(S(=O)(=O)N3CCOCC3)cc2Cl)CC1	u	6.51µM*	-9.2%	3.66µM*	2.31µM*	1.3µM*
O=C(Nc1ccc(F)c(Cl)c1)c1cc(C2CCCCN2C(=O)c2ccc3c(c2)CCO3)on1 (configuration not stated)	x	x	x	i	i	x
Cc1ccc(CN2C(=O)SC(Nc3ccc(Cl)cc3)C2=O)cc1 (configuration not stated)	x	x	x	u	i	x
COc1cccc(C(=O)NCC(c2ccc(N(C)C)cc2)N2CCc3ccccc32)c1 (configuration not stated)	x	x	x	i	i	x
O=[N+]([O-])c1cc([N+](=O)[O-])c(Oc2cccc(Cl)c2Cl)cc1NN1CCCCC1	27.4%	-9.2%	7.0%	i	i	-1.3%
COc1cccc(CNC(=O)c2ccc(-n3c(C)cc4c3CCCC4)cc2)c1	x	x	x	u	i	x
O=[N+]([O-])/C=C\c1ccc(N2CCOCC2)cc1	x	15.7%	x	u	u	14.6µM*

Bioassay records: PubChem BioAssay, National Center for Advancing Translational Sciences (NCATS)
